Measurements taken from PubChem BioAssay.
Records with an inconclusive call do not appear. Activity calls are given as the source filed them.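 How the source made its calls, unless noted: active means inhibition over a set limit, the all-compound mean plus 3 SD, in both replicate runs; inconclusive means over that limit in just one replicate run; inactive means at or under that limit in both runs.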

How the values were obtained:
[1] = Her2 expression decrease, cell viability multiplex – SKBR3 breast tumor cells, AlphaScreen, ATP viability, primary screen (AID 461;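 active means Her2 level under about 52% in both replicate screens, with viability over 70% of control, limit read from the data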;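 on Her2 level: lower value means less Her2 protein in the cells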;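 on viability: percent of carrier control wells set as 100% viability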); conditions: SKBR3 Her2 protein level, 18-24 h, measured here: SKBR3 viability, ATP luminescence, at 10 µM
[2] = target: Receptor tyrosine-protein kinase erbB-2 (Homo sapiens) (UniProt P04626); assay: as above; conditions: 18-24 h, at 10 µM, stronger effect = lower value
[3] = reduced viability of SK-BR-3 breast cancer cells – cell-based, 24 h, human, pilot screen (AID 572;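 active means viability at or below 10% of carrier control in both of two separate runs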;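 further: compound exposure lasted between 18 and 24 h rather than exactly 24 h; 100% = carrier-treated control wells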); conditions: SK-BR-3 viability, CellTiter-Glo luminescence, at 10 µM, stronger effect = lower value
[4] = HUVEC growth inhibition – cell-based, human, primary screen (AID 575;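 active means viability at or below 30% in both replicate assays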;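 further: 100% = median of untreated cell wells with 0.1% DMSO on each plate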); conditions: HUVEC proliferation, CellTiter-Glo luminescence, 72 h; at 10 µM; stronger effect = lower value
[5] = H69AR cell proliferation blockers – human, duplicate replicates, primary screen (AID 580;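 active means viability at or under a set limit in both replicates, limit being median viability minus 3 SD, cut at about 48% in these data, passing the limit was not always enough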;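 further: 100% = mean luminescence of untreated wells and 0% = no signal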); conditions: H69AR lung tumor cells viability, ATP luminescence, 72 h; at 10 µM; stronger effect = lower value
[6] = MRP1 drug-resistance reversers in H69AR cells – cell-based, doxorubicin co-treatment, pilot screen (AID 601;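 active means viability loss from added drug above about 55%, and viability with drug at most 40%, in both replicates, limit read from the data, passing the limit was not always enough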); conditions: CellTiter-Glo, 72 h, at 10 µM; for differential viability (reversal): stronger effect = higher value
[7] = yeast transport mutant growth inhibition pilot in 384-well plates, post-Golgi transport modulator project (AID 636; in the data active means inhibition above about 31%); conditions: absorbance 615 nm, about 18 h, stronger effect = higher value
[8] = growth suppression of yeast trafficking mutant, preliminary HTS, modulators of trafficking downstream of Golgi apparatus project, 1536-format plate, OD 615 nm (AID 637; in the data active means inhibition above about 30%); conditions: yeast transport mutant growth, absorbance 615 nm, 18 h; stronger effect = higher value
[9] = S. cerevisiae growth inhibition in permissive medium (OD615), pilot counter-assay for S. cerevisiae lifespan shortening project, permissive growth control (AID 705;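 active means growth inhibition above 25% in both replicates, a cutoff set 3 SD above the mean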); conditions: OD615, 24 h, at 10 µM, stronger effect = higher value
[10] = S. cerevisiae growth inhibition in restrictive medium, OD615, pilot screen, restrictive growth control, yeast lifespan reduction project (AID 706;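 active means growth inhibition above a set limit, 3 SD over mean compound inhibition, in both replicates, cut at about 43% in these data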;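 further: modified DeaD lifespan yeast strain shifted to restrictive glucose medium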); conditions: OD615, 48 h, at 10 µM, stronger effect = higher value
[11] = doxorubicin toxicity protection in MRP-1 cells – H69AR cells, CellTiter-Glo, duplicate, MRP-1 activator project, pilot screen (AID 807;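 active means viability increase at or above a cutoff of the median across tested compounds plus 3 SD, cut at about 8.5% in these data, passing the limit was not always enough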;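 further: compound pretreatment 18-22 h then 72 h combined with doxorubicin; 0% = doxorubicin alone and 100% = vehicle without doxorubicin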); conditions: H69AR viability with doxorubicin, CellTiter-Glo luminescence; at 10 µM; stronger effect = higher value
[12] = viability of HCT116 without oncogenic beta-catenin – human colon tumor cells, pilot screen (AID 823;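 active means cell viability at or below a set limit in both duplicate runs, the limit being the all-compound median minus 4 SD, cut at about 23% in these data, passing the limit was not always enough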;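 further: 0% = wells killed by 20 µM Hyamine and 100% = untreated DMSO cell wells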); conditions: HCT116 beta-catenin knockout viability, CellTiter-Glo, 60 h; at 10 µM; stronger effect = lower value
[13] = viability of PTEN-null HCT116 cells – cell-based, HCT116 clonal line, CellTiter-Glo, pilot screen (AID 824;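 active means viability at or below 27.92% in each of two runs, the all-compound median minus 4 SD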;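 further: 0% = 20 µM Hyamine control and 100% = vehicle cell control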); conditions: HCT116 PTEN-deleted viability, 60 h, at 10 µM, stronger effect = lower value
[14] = RAM pathway blockade in budding yeast – dse1pr::URA3 reporter, 5-FOA selection, pilot screen (AID 869);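 further: 0% = DMSO wells with no growth and 100% = 10 µM 1-NA-PP1 with full growth; RAM network block rescues cells from 5-FOA so hits raise OD615 growth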; conditions: S. cerevisiae dse1pr::URA3 5-FOA growth, OD615, 2 d; at 10 µM; stronger effect = higher value; strain carries analog-sensitive mutant Cbk1 kinase
[15] = RAM signaling pathway blockade in yeast – S. cerevisiae, Pdr1DBD-CYC8 efflux-inhibited sensitized strain, primary screen (AID 1298;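 active means RAM network inhibition above 8.4% in each of two replicates, 3 SD over the compound average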;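 further: 0% = DMSO untreated cells without growth and 100% = 10 µM 1-NA-PP1 full growth; higher means more yeast growth rescued from 5-FOA killing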); conditions: S. cerevisiae cbk1-as DSE1-URA3 strain, 5-FOA growth OD615, 2 d; at 50 µM; stronger effect = higher value
[16] = H69AR cells + 2 uM doxorubicin, measured here: viability with 2 uM doxorubicin, stronger effect = lower value
[17] = H69AR cells, compound alone cytotoxicity

Sequence of Receptor tyrosine-protein kinase erbB-2 (Homo sapiens) (P04626 whole entry, looked up): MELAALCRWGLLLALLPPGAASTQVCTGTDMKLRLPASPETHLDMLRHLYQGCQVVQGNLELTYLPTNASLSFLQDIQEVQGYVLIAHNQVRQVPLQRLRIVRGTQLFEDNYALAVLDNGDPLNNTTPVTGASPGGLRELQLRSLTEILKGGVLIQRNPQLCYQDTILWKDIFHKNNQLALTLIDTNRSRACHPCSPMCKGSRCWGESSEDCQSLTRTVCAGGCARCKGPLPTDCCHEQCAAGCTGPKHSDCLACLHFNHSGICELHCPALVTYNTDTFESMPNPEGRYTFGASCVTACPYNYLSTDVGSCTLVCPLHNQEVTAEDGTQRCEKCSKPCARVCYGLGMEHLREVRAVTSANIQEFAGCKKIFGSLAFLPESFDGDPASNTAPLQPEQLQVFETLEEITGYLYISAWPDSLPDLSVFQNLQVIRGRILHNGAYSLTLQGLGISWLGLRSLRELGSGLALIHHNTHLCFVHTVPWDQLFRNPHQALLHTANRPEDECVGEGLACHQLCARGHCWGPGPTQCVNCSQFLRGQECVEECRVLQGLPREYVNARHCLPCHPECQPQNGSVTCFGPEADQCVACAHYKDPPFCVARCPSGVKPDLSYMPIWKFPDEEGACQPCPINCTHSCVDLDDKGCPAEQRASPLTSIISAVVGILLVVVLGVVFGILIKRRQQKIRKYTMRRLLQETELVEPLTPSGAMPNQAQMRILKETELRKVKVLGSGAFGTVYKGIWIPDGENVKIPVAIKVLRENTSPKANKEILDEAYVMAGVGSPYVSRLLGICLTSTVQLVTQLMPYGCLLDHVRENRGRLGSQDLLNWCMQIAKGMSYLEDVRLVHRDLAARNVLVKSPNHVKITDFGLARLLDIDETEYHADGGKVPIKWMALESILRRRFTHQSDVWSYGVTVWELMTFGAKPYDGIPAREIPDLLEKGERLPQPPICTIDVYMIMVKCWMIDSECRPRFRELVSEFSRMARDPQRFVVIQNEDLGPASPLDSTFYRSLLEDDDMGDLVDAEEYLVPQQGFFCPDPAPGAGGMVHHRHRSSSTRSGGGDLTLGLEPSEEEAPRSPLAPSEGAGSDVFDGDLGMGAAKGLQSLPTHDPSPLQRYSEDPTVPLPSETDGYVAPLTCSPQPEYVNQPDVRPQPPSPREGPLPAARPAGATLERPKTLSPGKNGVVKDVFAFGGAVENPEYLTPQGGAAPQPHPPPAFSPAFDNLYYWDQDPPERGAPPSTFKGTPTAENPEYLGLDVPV

Cc1nnc(NC(=O)c2ccco2)s1
98.5%: viability [1]
inactive: Her2 level [2] 92.5% | viability [3] 98.5% | viability [4] 98.6% | viability [5] 104% | differential viability (reversal) ([6]; H69AR cells + 2 uM doxorubicin) 7.39% | inhibition [7] -4.13% | inhibition [8] 7.21% | growth inhibition [9] -10.1% | growth inhibition [10] -8.55% | viability increase [11] 4.22% | viability [12] 94.9% | viability [13] 97.2% | inhibition [14] 0.67% | RAM network inhibition [15] 0.21%
104%: viability [6, 17]
96.3%: viability [6, 16]

Cc1ccc(OCC(O)CN2C(=O)NC(C)(C)C2=O)cc1C (stereo not drawn)
105%: viability [1]
102%: viability [6, 17]
86.4%: viability [6, 16]
inactive: Her2 level [2] 94.5% | viability [3] 105% | viability [4] 88% | viability [5] 102% | differential viability (reversal) ([6]; H69AR cells + 2 uM doxorubicin) 15.8% | inhibition [7] -5.73% | inhibition [8] 5.08% | growth inhibition [9] -11.3% | growth inhibition [10] -19.3% | viability increase [11] -0.62% | viability [12] 105% | viability [13] 94% | inhibition [14] 0.65% | RAM network inhibition [15] 4.18%

CCCCS(=O)(=O)NC1=NCN(CCOC(=O)c2ccccc2)CN1
102%: viability [6, 17]
95.5%: viability [1]
87.6%: viability [6, 16]
inactive: Her2 level [2] 84.5% | viability [3] 95.5% | viability [4] 104% | viability [5] 102% | differential viability (reversal) ([6]; H69AR cells + 2 uM doxorubicin) 14.3% | inhibition [7] -3.6% | inhibition [8] 2.58% | growth inhibition [9] -8.81% | growth inhibition [10] -6.13% | viability increase [11] -2.67% | viability [12] 91.8% | viability [13] 93.2% | inhibition [14] 0.005% | RAM network inhibition [15] 0.98%

CCSc1nc(O)c(CC)c(=O)n1C(C)CC (stereo not drawn)
104%: viability [1]
108%: viability [6, 17]
inactive: Her2 level [2] 128% | viability [3] 104% | viability [4] 97.9% | viability [5] 108% | differential viability (reversal) ([6]; H69AR cells + 2 uM doxorubicin) 14.9% | inhibition [7] -6% | inhibition [8] -0.48% | growth inhibition [9] -9.35% | growth inhibition [10] -3.4% | viability increase [11] -0.54% | viability [12] 98.6% | viability [13] 93.7% | inhibition [14] -0.63% | RAM network inhibition [15] 11.3%
93.2%: viability [6, 16]

CCCSCCCNC(=O)Cn1cc2c(n1)CCC(C)C2 (stereo not drawn)
inactive: Her2 level [2] 106% | viability [3] 99.5% | viability [4] 101% | viability [5] 98.8% | differential viability (reversal) ([6]; H69AR cells + 2 uM doxorubicin) 7.85% | inhibition [7] 4.49% | inhibition [8] -0.67% | growth inhibition [9] 3.59% | growth inhibition [10] 1.5% | viability increase [11] -0.9% | viability [12] 102% | viability [13] 95.7% | inhibition [14] 0.775% | RAM network inhibition [15] 1.33%
91%: viability [6, 16]
99.5%: viability [1]
98.8%: viability [6, 17]

O=C1c2ccccc2S(=O)(=O)N1CC(O)Cn1c2ccccc2c2ccccc21 (stereo not drawn)
85%: viability [6, 17]
87.6%: viability [6, 16]
inactive: Her2 level [2] 96% | viability [3] 90% | viability [4] 73.2% | viability [5] 85% | differential viability (reversal) ([6]; H69AR cells + 2 uM doxorubicin) -2.51% | growth inhibition [9] -2.73% | growth inhibition [10] 9.13% | viability increase [11] -1.19% | viability [12] 89.7% | viability [13] 96.3% | inhibition [14] 2.46% | RAM network inhibition [15] 0.57%
90%: viability [1]
active: inhibition [7] 99.3% | inhibition [8] 94.7%

COC(=O)Cn1c(=O)c2c(nc3n2CC(C)CN3c2ccc(C)c(C)c2)n(C)c1=O (stereo not drawn)
inactive: Her2 level [2] 89% | viability [3] 90.5% | viability [4] 93.2% | viability [5] 85.5% | differential viability (reversal) ([6]; H69AR cells + 2 uM doxorubicin) 15.8% | inhibition [7] -9.47% | inhibition [8] -3.5% | growth inhibition [9] -5.87% | growth inhibition [10] 0.135% | viability increase [11] -0.75% | viability [12] 97.9% | viability [13] 91.1% | inhibition [14] 1.25% | RAM network inhibition [15] 4.14%
69.7%: viability [6, 16]
85.5%: viability [6, 17]
90.5%: viability [1]

COc1ccccc1NC1=C(C)C(=O)CC1
98%: viability [1]
88.7%: viability [6, 17]
inactive: Her2 level [2] 72% | viability [3] 98% | viability [4] 90.4% | viability [5] 88.7% | differential viability (reversal) ([6]; H69AR cells + 2 uM doxorubicin) 14.5% | inhibition [7] -7.43% | inhibition [8] -0.67% | growth inhibition [9] -1.07% | growth inhibition [10] -11.9% | viability increase [11] -4.17% | viability [12] 75.4% | viability [13] 85.5% | inhibition [14] 1.62% | RAM network inhibition [15] -0.26%
74.1%: viability [6, 16]

Cc1cccc(-n2nc3c(c2NC(=O)CCC2CCCCC2)CS(=O)C3)c1C (stereo not drawn)
inactive: Her2 level [2] 94.5% | viability [3] 95% | viability [4] 86.3% | viability [5] 90.9% | differential viability (reversal) ([6]; H69AR cells + 2 uM doxorubicin) 1.55% | inhibition [7] -4.13% | inhibition [8] 1.33% | growth inhibition [9] -8.41% | growth inhibition [10] 1.94% | viability increase [11] -1.85% | viability [12] 91.8% | viability [13] 92.1% | inhibition [14] 1.02% | RAM network inhibition [15] 1.36%
89.3%: viability [6, 16]
95%: viability [1]
90.9%: viability [6, 17]
